In PubChem BioAssay (EPA / NIEHS):
Records with an inconclusive call do not appear. Calls of active or inactive are those of the source. Rule for the calls: active = hit-call score of the fitted dose curve at least 0.9, where 1 is the maximum; inconclusive = response in the unintended direction; inactive = score below 0.9.

Legend:
[1] = NVS_GPCR_bNPY_NonSelective: NovaScreen (NVS) G Protein-Coupled Receptor Assay for bovine Neuropeptide Y (NPY) Receptor, Non-selective Binding (AID 2283245)
Summary of the method: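 Bovine hippocampal membranes incubated 1 hour with radioligand and test chemical. Bound ligand measured by filter-based scintillation counting. Single-concentration screen at 25 uM in duplicate, then concentration-response up to 50 uM.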

[2] = biological target: human Serotonin, 5-Hydroxytryptamine Receptor 2A (5HT2A), HTR2A (gene 3356) (UniProt P28223); experiment: NVS_GPCR_h5HT2A: NovaScreen (NVS) G Protein-Coupled Receptor Assay for human Serotonin, 5-Hydroxytryptamine Receptor 2A (5HT2A) (AID 2283249)
Summary of the method: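 Human cortex membranes, cell-free radioligand binding; filter-based scintillation read 1.5 h after dosing. Duplicate screen at 25 uM first; displacement of specific binding (loss of signal) versus DMSO.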

[3] = test system: guinea pig Muscarinic, Peripheral (Mperiperal) Receptor, Non-selective Binding, gene 100379235; experiment: NVS_GPCR_gMPeripheral_NonSelective: NovaScreen (NVS) G Protein-Coupled Receptor Assay for guinea pig Muscarinic, Peripheral (Mperiperal) Receptor, Non-selective Binding (AID 2283250)
Summary of the method: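 Guinea pig bladder membranes, radioligand binding read 1 h after dosing by filter scintillation counting; loss of signal vs DMSO. Primary duplicate screen at 25 uM, then concentration-response up to 50 uM.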

[4] = biological target: human Serotonin, 5-Hydroxytryptamine Receptor 6 (5HT6), HTR6 (gene 3362) (UniProt P50406); experiment: NVS_GPCR_h5HT6: NovaScreen (NVS) G Protein-Coupled Receptor Assay for human Serotonin, 5-Hydroxytryptamine Receptor 6 (5HT6) (AID 2283253)
Summary of the method: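 Radioligand binding to 5HT6 in HEK293-derived membranes, cell-free, 1 h after dosing; bound ligand measured by filter-based scintillation counting. Primary screen in duplicate at 25 uM; actives retested in concentration series.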

[5] = biological target: human Serotonin, 5-Hydroxytryptamine Receptor 7 (5HT7), HTR7 (gene 3363) (UniProt P34969); experiment: NVS_GPCR_h5HT7: NovaScreen (NVS) G Protein-Coupled Receptor Assay for human Serotonin, 5-Hydroxytryptamine Receptor 7 (5HT7) (AID 2283255);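 note: hits reduce specific radioligand binding relative to DMSO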
Summary of the method: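 Radioligand displacement on membranes from CHO cells expressing human 5HT7, 1 h incubation, filter-based scintillation counting. Primary screen used a single 25 uM concentration in duplicate; actives were followed up in concentration series.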

[6] = biological target: human Adenosine A2a Receptor (AdoRA2a), ADORA2A (gene 135) (UniProt P29274); experiment: NVS_GPCR_hAdoRA2a: NovaScreen (NVS) G Protein-Coupled Receptor Assay for human Adenosine A2a Receptor (AdoRA2a) (AID 2283256)
Summary of the method: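 Cell-free radioligand binding on membranes from HEK293 expressing the receptor; competitive displacement read 1.5 h after dosing by filter-based scintillation counting. Primary screen in duplicate at 25 uM; actives followed in concentration series, with DMSO as baseline.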

[7] = biological target: human Adrenergic, Alpha 2A Receptor (Adra2A), ADRA2A (gene 150) (UniProt P08913); experiment: NVS_GPCR_hAdra2A: NovaScreen (NVS) G Protein-Coupled Receptor Assay for human Adrenergic, Alpha 2A Receptor (Adra2A) (AID 2283257)
Summary of the method: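 Radioligand filter-binding was run on HT29-derived membranes, cell-free, read by scintillation counting 1 h after dosing. Primary screening was in duplicate at 25 uM, with concentration series in follow-up. Loss of signal versus DMSO indicates displacement.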

[8] = biological target: human Adrenergic, Beta 1 Receptor (Adrb1), ADRB1 (gene 153) (UniProt P08588); experiment: NVS_GPCR_hAdrb1: NovaScreen (NVS) G Protein-Coupled Receptor Assay for human Adrenergic, Beta 1 Receptor (Adrb1) (AID 2283258)
Summary of the method: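 Cell-free radioligand displacement on receptor from human neuroepithelioma cells; 2 h after dosing, filter-based scintillation counting. Primary screen in duplicate at 25 uM, actives retested in concentration series; loss of signal vs DMSO baseline.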

[9] = biological target: human Adrenergic, Alpha 2c Receptor (Adra2C), ADRA2C (gene 152) (UniProt P18825); experiment: NVS_GPCR_hAdra2C: NovaScreen (NVS) G Protein-Coupled Receptor Assay for human Adrenergic, Alpha 2c Receptor (Adra2C) (AID 2283259)
Summary of the method: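 Radioligand binding on Sf9-expressed receptor membranes, 1 h after chemical dosing, filter-based scintillation read-out. Loss of binding fitted positively versus DMSO; primary duplicate screen at 25 uM, actives retested in concentration series.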

[10] = biological target: Beta-2 adrenergic receptor (Homo sapiens) (UniProt P07550); experiment: NVS_GPCR_hAdrb2: NovaScreen (NVS) G Protein-Coupled Receptor Assay for human Adrenergic, Beta 2 Receptor (Adrb2) (AID 2283261)
Summary of the method: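 Filter-based radioligand binding using receptor prepared from CHO cells, 1 h incubation, scintillation counting. Primary screen in duplicate at 25 uM, actives retested in concentration series; loss of binding relative to DMSO.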

[11] = biological target: human Adrenergic, Beta 3 Receptor (Adrb3), ADRB3 (gene 155) (UniProt P13945); experiment: NVS_GPCR_hAdrb3: NovaScreen (NVS) G Protein-Coupled Receptor Assay for human Adrenergic, Beta 3 Receptor (Adrb3) (AID 2283262)
Summary of the method: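 Membranes from SK-N-MC cells pretreated with isoproterenol and 8-bromo-cAMP were used in a radioligand competitive displacement binding assay. Binding was read by filter-based scintillation counting 1 hour after dosing. Primary screening was in duplicate at 25 uM, with concentration series in follow-up.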

[12] = biological target: human Dopamine Receptor D4.4 (DRD4.4), DRD4 (gene 1815) (UniProt P21917); experiment: NVS_GPCR_hDRD4.4: NovaScreen (NVS) G Protein-Coupled Receptor Assay for human Dopamine Receptor D4.4 (DRD4.4) (AID 2283264)
Summary of the method: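 Radioligand displacement on human DRD4.4 from CHO-derived membranes, 1 hour incubation, bound counts read by filtration and scintillation. Primary screen in duplicate at 25 uM; actives followed up in concentration series.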

[13] = biological target: human Endothelin Receptor Type A (ETA), EDNRA (gene 1909) (UniProt P25101); experiment: NVS_GPCR_hETA: NovaScreen (NVS) G Protein-Coupled Receptor Assay for human Endothelin Receptor Type A (ETA) (AID 2283265)
Summary of the method: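 Cell-free radioligand displacement using SH-SY5Y-derived protein, 3 h incubation, filter-based scintillation counting. Primary screen in duplicate at 25 uM; actives then run in concentration-response up to 50 uM; loss of binding fitted versus DMSO.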

[14] = biological target: human Histamine 1 Receptor (H1), HRH1 (gene 3269) (UniProt P35367); experiment: NVS_GPCR_hH1: NovaScreen (NVS) G Protein-Coupled Receptor Assay for human Histamine 1 Receptor (H1) (AID 2283268)
Summary of the method: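 Cell-free radioligand displacement at human H1 receptor, 1 h, filter scintillation counting; primary screen 25 uM in duplicate, hits in concentration series; loss of binding fitted vs DMSO.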

[15] = test system: bovine Histamine 1 Receptor (H1), gene 281231; experiment: NVS_GPCR_bH1: NovaScreen (NVS) G Protein-Coupled Receptor Assay for bovine Histamine 1 Receptor (H1) (AID 2283246)
Summary of the method: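 Radioligand displacement on bovine cerebellar membranes, 1 h after dosing, filter-based scintillation read-out; loss of signal vs DMSO. Duplicate single-concentration screen at 25 uM, then concentration-response up to 50 uM for hits.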

[16] = test system: guinea pig Leukotriene B4 Receptor (LTB4), gene 100379538; experiment: NVS_GPCR_gLTB4: NovaScreen (NVS) G Protein-Coupled Receptor Assay for guinea pig Leukotriene B4 Receptor (LTB4) (AID 2283247)
Summary of the method: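 Radioligand displacement on guinea pig spleen membranes, filter-based scintillation counting 2 h after dosing. Primary duplicate single point at 25 uM; hits over threshold (e.g. 30% inhibition) run in concentration-response up to 50 uM, DMSO baseline.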

[17] = biological target: human Endothelin Receptor Type B (ETB), EDNRB (gene 1910) (UniProt P24530); experiment: NVS_GPCR_hETB: NovaScreen (NVS) G Protein-Coupled Receptor Assay for human Endothelin Receptor Type B (ETB) (AID 2283267)
Summary of the method: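 Human astrocytoma cell membranes; radioligand competitive binding read by filter scintillation counting 4 hours after dosing. Single-concentration duplicate screen at 25 uM, then singleton concentration-response up to 50 uM; loss of signal versus DMSO.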

[18] = biological target: guinea pig Leukotriene D4 Receptor (LTD4), CYSLTR1 (gene 100135514) (UniProt Q2NNR5); experiment: NVS_GPCR_gLTD4: NovaScreen (NVS) G Protein-Coupled Receptor Assay for guinea pig Leukotriene D4 Receptor (LTD4) (AID 2283248)
Summary of the method: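 Radioligand displacement on guinea pig lung membranes, 1 h incubation, filtration and scintillation counting; DMSO as negative control. Duplicate 25 uM primary screen, then singleton concentration-response up to 50 uM.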

[19] = biological target: Type-1 angiotensin II receptor (Homo sapiens) (UniProt P30556); experiment: NVS_GPCR_hAT1: NovaScreen (NVS) G Protein-Coupled Receptor Assay for human Angiotensin II receptor type 1 (AT1) (AID 2283263)
Summary of the method: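 Membranes from KAN-TS cells; radioligand competitive displacement, 3 h, filtration and scintillation counting. Single-point duplicate screen at 25 uM, then concentration-response up to 50 uM for hits; loss of signal fitted versus DMSO.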

[20] = biological target: guinea pig Opioid, Kappa 1 Receptor (OpiateK), OPRK1 (gene 100135587) (UniProt P41144); experiment: NVS_GPCR_gOpiateK: NovaScreen (NVS) G Protein-Coupled Receptor Assay for guinea pig Opioid, Kappa 1 Receptor (OpiateK) (AID 2283252);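 note: radioligand displacement from kappa opioid receptor in guinea pig cerebellar membranes; active means reduced radioligand binding relative to DMSO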
Summary of the method: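 Signal is scintillation counts of filter-trapped radioligand bound to guinea pig cerebellar membrane receptor, measured 2 hours post-dosing. Activity is loss of binding versus DMSO, first at 25 uM in duplicate, then as concentration series for actives.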

human Adrenergic, Beta 1 Receptor (Adrb1), ADRB1 (gene 153), sequence (P08588 whole entry, looked up): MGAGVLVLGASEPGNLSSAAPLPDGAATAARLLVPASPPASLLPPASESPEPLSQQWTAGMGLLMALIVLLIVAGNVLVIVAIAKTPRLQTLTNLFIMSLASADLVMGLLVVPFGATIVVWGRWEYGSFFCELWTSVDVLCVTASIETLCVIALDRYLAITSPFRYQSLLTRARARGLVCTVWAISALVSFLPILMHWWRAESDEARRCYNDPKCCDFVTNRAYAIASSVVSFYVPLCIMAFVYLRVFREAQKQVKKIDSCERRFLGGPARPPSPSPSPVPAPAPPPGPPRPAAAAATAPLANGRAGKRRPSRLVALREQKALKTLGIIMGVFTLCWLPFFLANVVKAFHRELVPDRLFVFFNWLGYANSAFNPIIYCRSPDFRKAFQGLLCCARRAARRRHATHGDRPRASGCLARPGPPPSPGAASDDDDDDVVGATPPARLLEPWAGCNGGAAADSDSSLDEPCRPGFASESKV
human Adrenergic, Alpha 2c Receptor (Adra2C), ADRA2C (gene 152), sequence (P18825 whole entry, looked up): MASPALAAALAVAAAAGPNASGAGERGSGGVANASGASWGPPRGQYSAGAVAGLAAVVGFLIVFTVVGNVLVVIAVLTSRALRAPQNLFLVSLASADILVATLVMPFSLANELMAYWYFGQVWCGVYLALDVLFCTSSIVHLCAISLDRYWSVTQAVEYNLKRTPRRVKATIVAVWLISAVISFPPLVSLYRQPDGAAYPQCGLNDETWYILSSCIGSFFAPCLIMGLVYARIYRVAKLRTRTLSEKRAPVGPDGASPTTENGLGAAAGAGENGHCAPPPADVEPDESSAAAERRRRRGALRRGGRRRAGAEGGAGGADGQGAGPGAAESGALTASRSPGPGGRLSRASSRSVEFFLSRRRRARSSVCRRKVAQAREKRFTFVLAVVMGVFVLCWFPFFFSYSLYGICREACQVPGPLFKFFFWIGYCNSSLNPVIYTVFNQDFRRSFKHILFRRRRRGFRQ
human Adenosine A2a Receptor (AdoRA2a), ADORA2A (gene 135), sequence (P29274 whole entry, looked up): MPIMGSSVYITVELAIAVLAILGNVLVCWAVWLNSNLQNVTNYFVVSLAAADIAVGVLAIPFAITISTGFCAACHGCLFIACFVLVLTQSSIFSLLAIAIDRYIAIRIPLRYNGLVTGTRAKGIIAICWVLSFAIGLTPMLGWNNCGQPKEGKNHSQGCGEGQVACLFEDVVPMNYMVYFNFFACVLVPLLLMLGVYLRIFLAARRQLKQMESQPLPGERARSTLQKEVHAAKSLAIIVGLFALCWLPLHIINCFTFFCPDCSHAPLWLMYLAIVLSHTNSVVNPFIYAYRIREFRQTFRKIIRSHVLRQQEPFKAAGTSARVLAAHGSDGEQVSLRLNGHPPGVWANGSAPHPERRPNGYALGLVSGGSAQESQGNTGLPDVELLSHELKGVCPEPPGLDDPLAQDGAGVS
human Serotonin, 5-Hydroxytryptamine Receptor 7 (5HT7), HTR7 (gene 3363), sequence (P34969 whole entry, looked up): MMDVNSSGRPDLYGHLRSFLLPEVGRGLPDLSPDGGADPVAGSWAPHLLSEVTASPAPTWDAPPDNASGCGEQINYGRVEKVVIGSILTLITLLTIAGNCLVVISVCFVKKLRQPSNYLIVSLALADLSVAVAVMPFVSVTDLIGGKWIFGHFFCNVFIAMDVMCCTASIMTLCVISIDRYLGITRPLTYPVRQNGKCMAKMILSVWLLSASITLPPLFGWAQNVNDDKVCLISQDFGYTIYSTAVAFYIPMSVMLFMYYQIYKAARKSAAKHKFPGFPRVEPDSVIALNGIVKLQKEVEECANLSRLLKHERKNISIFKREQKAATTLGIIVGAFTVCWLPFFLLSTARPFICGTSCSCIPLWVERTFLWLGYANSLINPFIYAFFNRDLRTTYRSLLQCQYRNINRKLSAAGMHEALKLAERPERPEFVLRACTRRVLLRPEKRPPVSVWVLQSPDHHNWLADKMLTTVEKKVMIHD
human Serotonin, 5-Hydroxytryptamine Receptor 2A (5HT2A), HTR2A (gene 3356), sequence (P28223 whole entry, looked up): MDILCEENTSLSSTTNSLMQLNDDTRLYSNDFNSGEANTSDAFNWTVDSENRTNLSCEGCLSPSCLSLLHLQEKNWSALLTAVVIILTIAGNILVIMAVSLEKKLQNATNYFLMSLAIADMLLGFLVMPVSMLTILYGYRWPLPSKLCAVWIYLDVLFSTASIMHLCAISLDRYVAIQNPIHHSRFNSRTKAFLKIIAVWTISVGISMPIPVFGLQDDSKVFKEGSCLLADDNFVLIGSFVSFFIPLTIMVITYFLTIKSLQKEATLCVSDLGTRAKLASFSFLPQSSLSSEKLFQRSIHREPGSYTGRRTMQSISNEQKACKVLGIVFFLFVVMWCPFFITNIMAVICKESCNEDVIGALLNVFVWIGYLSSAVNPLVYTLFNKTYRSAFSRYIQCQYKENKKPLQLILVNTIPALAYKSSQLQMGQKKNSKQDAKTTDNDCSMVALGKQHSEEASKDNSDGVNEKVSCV
guinea pig Leukotriene D4 Receptor (LTD4), CYSLTR1 (gene 100135514), sequence (Q2NNR5 whole entry, looked up): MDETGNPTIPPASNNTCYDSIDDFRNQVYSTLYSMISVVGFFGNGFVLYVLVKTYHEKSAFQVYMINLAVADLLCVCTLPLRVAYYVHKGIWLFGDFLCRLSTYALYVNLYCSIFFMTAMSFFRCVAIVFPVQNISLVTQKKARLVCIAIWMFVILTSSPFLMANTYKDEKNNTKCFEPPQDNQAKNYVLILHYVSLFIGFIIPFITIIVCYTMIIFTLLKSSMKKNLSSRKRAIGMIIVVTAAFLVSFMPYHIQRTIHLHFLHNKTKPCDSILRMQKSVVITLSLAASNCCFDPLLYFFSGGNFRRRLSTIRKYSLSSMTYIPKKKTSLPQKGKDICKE
human Adrenergic, Beta 3 Receptor (Adrb3), ADRB3 (gene 155), sequence (P13945 whole entry, looked up): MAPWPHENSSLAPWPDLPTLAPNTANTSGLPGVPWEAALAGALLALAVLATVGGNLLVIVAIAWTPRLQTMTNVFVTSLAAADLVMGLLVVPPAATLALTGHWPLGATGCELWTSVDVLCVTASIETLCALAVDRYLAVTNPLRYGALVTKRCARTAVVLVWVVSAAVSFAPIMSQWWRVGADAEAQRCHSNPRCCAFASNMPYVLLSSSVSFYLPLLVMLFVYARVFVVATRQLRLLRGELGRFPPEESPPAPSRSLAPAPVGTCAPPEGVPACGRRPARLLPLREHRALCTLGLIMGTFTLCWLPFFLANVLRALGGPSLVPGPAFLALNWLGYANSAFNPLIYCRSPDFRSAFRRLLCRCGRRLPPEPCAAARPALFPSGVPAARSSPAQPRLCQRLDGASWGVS
human Adrenergic, Alpha 2A Receptor (Adra2A), ADRA2A (gene 150), sequence (P08913 whole entry, looked up): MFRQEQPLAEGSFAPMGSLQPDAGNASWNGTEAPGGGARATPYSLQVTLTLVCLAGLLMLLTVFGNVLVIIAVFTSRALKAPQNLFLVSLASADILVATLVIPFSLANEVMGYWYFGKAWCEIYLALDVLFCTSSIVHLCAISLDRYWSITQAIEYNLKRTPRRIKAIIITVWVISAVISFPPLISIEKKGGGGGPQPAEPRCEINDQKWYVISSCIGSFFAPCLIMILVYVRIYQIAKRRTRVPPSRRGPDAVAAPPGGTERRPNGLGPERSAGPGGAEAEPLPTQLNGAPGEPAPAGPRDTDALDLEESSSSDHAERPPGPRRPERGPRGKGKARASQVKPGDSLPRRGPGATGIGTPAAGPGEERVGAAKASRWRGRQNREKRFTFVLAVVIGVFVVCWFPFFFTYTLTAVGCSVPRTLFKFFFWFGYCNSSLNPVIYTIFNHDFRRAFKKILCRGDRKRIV
human Histamine 1 Receptor (H1), HRH1 (gene 3269), sequence (P35367 whole entry, looked up): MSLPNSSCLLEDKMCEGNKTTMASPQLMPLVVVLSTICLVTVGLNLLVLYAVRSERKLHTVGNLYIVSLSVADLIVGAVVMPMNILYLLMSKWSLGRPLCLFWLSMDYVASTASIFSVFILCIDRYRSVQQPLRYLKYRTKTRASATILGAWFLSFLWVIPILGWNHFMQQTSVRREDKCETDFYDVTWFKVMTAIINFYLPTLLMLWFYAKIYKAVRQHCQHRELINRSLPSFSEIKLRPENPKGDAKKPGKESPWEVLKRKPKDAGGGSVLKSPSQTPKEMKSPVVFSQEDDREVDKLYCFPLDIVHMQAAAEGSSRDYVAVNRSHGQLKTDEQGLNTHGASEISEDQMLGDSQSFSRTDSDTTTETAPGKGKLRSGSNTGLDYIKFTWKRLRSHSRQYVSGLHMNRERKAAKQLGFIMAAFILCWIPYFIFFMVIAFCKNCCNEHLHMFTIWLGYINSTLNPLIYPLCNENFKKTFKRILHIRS
Beta-2 adrenergic receptor (Homo sapiens), sequence (P07550 whole entry, looked up): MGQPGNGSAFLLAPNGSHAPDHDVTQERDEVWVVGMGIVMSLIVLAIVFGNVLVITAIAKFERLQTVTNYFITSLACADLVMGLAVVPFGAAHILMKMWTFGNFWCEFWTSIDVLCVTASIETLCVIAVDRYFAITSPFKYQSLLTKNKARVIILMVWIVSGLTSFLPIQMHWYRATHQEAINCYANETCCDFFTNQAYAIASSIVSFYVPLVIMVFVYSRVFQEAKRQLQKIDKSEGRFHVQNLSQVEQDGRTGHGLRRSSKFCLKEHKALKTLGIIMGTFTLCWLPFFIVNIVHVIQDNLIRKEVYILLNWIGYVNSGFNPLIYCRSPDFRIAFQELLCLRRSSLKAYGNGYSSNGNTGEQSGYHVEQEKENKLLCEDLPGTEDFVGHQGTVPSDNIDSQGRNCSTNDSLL
guinea pig Opioid, Kappa 1 Receptor (OpiateK), OPRK1 (gene 100135587), sequence (P41144 whole entry, looked up): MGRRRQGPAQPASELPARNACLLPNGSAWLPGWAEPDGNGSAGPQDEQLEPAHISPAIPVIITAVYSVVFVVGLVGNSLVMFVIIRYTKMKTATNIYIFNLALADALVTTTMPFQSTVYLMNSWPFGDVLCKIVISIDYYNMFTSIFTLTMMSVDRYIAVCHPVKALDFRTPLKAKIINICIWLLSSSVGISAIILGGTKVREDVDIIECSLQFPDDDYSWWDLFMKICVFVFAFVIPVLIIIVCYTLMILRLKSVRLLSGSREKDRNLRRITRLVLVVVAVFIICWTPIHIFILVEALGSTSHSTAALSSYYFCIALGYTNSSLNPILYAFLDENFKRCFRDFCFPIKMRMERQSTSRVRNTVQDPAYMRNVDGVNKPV

CCOC(=O)O[C@H](C)OC(=O)c1ccc2c(c1)cc(C(=O)NC1CCN(C(C)C)CC1)n2Cc1cc(-c2ccc(Cl)s2)on1
AC50 [1]: 23.6 µM (active)
AC50 [2]: 23.6 µM (active)
AC50 [3]: 16.6 µM (active)
AC50 [4]: 7.12 µM (active)
AC50 [5]: 2.12 µM (active)
AC50 [6]: 10.2 µM (active)
AC50 [7]: 6.3 µM (active)
AC50 [8]: 6.33 µM (active)
AC50 [9]: 2.01 µM (active)
AC50 [10]: 12.9 µM (active)
AC50 [11]: 20 µM (active)
AC50 [12]: 20.9 µM (active)
AC50 [13]: 14.3 µM (active)
AC50 [14]: 7.84 µM (active)

Cc1ccc2oc(CN(Cc3ccccc3)C(=O)Nc3c(F)cc(F)cc3F)c(-c3ccc(Cl)cc3)c2c1
outcome [15]: inactive

CCCOC(=O)c1cc(O)c(O)c(O)c1
outcome [16]: inactive

O=C(O)Cc1cc(I)c(Oc2ccc(O)c(I)c2)c(I)c1
AC50 [16]: 0.623 µM (active)
outcome [17]: inactive

CC(C)(C)c1csc(-c2cc3cc(OCc4ccccc4CC(=O)O)ccc3o2)n1
AC50 [18]: 0.0125 µM (active)
outcome [8]: inactive
outcome [19]: inactive

CCCCCCCC[Si](OCC)(OCC)OCC
outcome [20]: inactive

COc1cc(C(=O)NC2CCN(C)CC2)ccc1Nc1ncc2c(n1)N(C1CCCC1)CC(F)(F)C(=O)N2C
AC50 [2]: 23.2 µM (active)
AC50 [3]: 9.85 µM (active)
AC50 [20]: 23.2 µM (active)
AC50 [5]: 3.25 µM (active)
AC50 [6]: 13.8 µM (active)
AC50 [7]: 14 µM (active)
AC50 [9]: 6.01 µM (active)
AC50 [14]: 2.74 µM (active)

CCCCCCCCN(C)CCCCCCCC
outcome [11]: inactive

Oc1ccc2ccccc2c1
outcome [12]: inactive

Cc1cc(F)ccc1-c1cc(N2CC[C@@H](O)[C@H]2CO)ncc1N(C)C(=O)C(C)(C)c1cc(C(F)(F)F)cc(C(F)(F)F)c1
outcome [18]: inactive
AC50 [4]: 11.7 µM (active)
AC50 [5]: 2.69 µM (active)
AC50 [6]: 20.4 µM (active)
AC50 [8]: 20.4 µM (active)
AC50 [9]: 5.39 µM (active)
outcome [10]: inactive
